Results with a measured potency or affinity are listed apart. Activity calls are given as the source filed them.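 Rule for the calls: active = signal drop whose fitted half-maximal potency is at most twice the top valid dose tested; inconclusive = flat curve inhibiting 30 to 70 percent, or a poor fit; inactive = the rest.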
These compounds were tested against Endoplasmic reticulum aminopeptidase 2 (Homo sapiens) (UniProt Q6P179) (assay: ERAP2 aminopeptidase inhibitors, dose response, selectivity assay for selective ERAP1 modulator project, biochemical, fluorescence plate reader, cherry-picked, set 2 (AID 743320)). Conditions: recombinant ERAP2, Arg-AMC fluorescence, 1 h; series mostly up to 11 µM; activity change, negative = inhibition: at the top concentration.
Endoplasmic reticulum aminopeptidase 2 (Homo sapiens), sequence (Q6P179 whole entry, looked up): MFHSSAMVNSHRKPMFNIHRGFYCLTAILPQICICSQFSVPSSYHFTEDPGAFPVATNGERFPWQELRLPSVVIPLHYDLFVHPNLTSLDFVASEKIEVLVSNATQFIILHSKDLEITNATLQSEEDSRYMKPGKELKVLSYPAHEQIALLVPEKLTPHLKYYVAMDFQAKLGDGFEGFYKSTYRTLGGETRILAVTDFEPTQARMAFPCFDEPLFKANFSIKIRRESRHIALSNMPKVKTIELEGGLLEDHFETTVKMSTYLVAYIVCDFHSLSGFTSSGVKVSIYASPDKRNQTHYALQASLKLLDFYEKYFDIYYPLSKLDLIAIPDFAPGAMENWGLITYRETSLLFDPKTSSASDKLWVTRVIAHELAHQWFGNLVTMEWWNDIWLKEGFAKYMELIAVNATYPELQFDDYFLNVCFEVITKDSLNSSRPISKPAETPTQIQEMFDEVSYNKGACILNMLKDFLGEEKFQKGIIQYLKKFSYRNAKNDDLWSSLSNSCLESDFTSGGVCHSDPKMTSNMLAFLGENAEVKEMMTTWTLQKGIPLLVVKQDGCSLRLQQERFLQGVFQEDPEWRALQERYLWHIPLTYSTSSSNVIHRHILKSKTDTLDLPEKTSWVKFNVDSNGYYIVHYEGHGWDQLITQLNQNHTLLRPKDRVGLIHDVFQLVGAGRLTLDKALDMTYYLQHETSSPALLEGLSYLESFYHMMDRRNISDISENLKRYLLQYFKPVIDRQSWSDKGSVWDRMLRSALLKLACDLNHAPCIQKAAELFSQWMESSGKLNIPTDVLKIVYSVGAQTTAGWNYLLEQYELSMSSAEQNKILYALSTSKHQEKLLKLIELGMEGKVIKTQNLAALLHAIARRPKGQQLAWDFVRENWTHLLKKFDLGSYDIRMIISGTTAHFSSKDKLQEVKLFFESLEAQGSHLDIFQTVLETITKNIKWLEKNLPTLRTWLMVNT

SMILES | activity change, negative = inhibition
C[C@@H]1CCCCO[C@@H](CN(C)C)[C@H](C)CN([C@@H](C)CO)C(=O)c2cc(NC(=O)Nc3ccc(C(F)(F)F)cc3)ccc2O1 | 14.3% [at 10 µM] (inactive)
COc1cccc(S(=O)(=O)N(C)C[C@@H]2Oc3ncccc3C(=O)N([C@H](C)CO)C[C@@H]2C)c1 | 4.98% (inactive)
C[C@H]1CN([C@@H](C)CO)C(=O)c2cccc(NC(=O)Nc3ccc(C(F)(F)F)cc3)c2O[C@@H]1CN(C)CC1CC1 | -16.1% (inactive)
Cc1ccc(S(=O)(=O)Nc2ccc3c(c2)C(=O)N([C@@H](C)CO)C[C@H](C)[C@H](CN(C)C)OCCCC[C@@H](C)O3)cc1 | 14.1% (inactive)
CO[C@@H]1CN(C)C(=O)c2ccc(NC(=O)Nc3cccc(Cl)c3)cc2OC[C@@H](C)NC[C@H]1C | 3.9% (inactive)
C[C@@H]1CCCCO[C@H](CN(C)Cc2ccc(C(=O)O)cc2)[C@H](C)CN([C@@H](C)CO)C(=O)c2cc(NC(=O)Nc3ccc(C(F)(F)F)cc3)ccc2O1 | 11.3% (inactive)
COc1ccc(CN(C)C[C@@H]2OCCCC[C@@H](C)Oc3ccc(NS(=O)(=O)c4cccs4)cc3C(=O)N([C@@H](C)CO)C[C@H]2C)cc1 | -1.25% (inactive)
CC(=O)N1CCN(C(=O)C2(NC(=O)Nc3ccc(C)cc3)CCCCC2)CC1 | 2.05% (inactive)
C[C@@H]1CCCCO[C@@H](CN(C)C(=O)CCC(F)(F)F)[C@@H](C)CN([C@@H](C)CO)C(=O)c2cc(NS(=O)(=O)c3ccc(Cl)cc3)ccc2O1 | 127% [at 10 µM] (inactive)
COc1ccc(NC(=O)Nc2ccc3c(c2)C(=O)N([C@H](C)CO)C[C@@H](C)[C@H](CN(C)Cc2ccc(C(=O)O)cc2)OCCCC[C@@H](C)O3)cc1 | 12.3% (inactive)

— PubChem BioAssay AID743320 (Broad Institute, 2014)
